# Compound activity from PubChem.
# Pf apPOL inh: Pf-apPOL DNA polymerase inhibition; 210,000 tested, 0.25% active; AID 1794808; Recombinant Pf-apPOL, molecular beacon fluorescence, 1.5 h; inhibition, % at 10 µM
# mHTT-CaM PPI inh: disrupts binding of mutant huntingtin to calmodulin. P42858. AlphaScreen His-mHTT/GST-CaM binding, luminescence. inhibition, % at 15 µM. 190,000 tested, 3.6% active;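 note: 0% = both proteins with DMSO and 100% = one protein alone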
# Target sequence (P42858 whole entry, looked up, stated change not applied): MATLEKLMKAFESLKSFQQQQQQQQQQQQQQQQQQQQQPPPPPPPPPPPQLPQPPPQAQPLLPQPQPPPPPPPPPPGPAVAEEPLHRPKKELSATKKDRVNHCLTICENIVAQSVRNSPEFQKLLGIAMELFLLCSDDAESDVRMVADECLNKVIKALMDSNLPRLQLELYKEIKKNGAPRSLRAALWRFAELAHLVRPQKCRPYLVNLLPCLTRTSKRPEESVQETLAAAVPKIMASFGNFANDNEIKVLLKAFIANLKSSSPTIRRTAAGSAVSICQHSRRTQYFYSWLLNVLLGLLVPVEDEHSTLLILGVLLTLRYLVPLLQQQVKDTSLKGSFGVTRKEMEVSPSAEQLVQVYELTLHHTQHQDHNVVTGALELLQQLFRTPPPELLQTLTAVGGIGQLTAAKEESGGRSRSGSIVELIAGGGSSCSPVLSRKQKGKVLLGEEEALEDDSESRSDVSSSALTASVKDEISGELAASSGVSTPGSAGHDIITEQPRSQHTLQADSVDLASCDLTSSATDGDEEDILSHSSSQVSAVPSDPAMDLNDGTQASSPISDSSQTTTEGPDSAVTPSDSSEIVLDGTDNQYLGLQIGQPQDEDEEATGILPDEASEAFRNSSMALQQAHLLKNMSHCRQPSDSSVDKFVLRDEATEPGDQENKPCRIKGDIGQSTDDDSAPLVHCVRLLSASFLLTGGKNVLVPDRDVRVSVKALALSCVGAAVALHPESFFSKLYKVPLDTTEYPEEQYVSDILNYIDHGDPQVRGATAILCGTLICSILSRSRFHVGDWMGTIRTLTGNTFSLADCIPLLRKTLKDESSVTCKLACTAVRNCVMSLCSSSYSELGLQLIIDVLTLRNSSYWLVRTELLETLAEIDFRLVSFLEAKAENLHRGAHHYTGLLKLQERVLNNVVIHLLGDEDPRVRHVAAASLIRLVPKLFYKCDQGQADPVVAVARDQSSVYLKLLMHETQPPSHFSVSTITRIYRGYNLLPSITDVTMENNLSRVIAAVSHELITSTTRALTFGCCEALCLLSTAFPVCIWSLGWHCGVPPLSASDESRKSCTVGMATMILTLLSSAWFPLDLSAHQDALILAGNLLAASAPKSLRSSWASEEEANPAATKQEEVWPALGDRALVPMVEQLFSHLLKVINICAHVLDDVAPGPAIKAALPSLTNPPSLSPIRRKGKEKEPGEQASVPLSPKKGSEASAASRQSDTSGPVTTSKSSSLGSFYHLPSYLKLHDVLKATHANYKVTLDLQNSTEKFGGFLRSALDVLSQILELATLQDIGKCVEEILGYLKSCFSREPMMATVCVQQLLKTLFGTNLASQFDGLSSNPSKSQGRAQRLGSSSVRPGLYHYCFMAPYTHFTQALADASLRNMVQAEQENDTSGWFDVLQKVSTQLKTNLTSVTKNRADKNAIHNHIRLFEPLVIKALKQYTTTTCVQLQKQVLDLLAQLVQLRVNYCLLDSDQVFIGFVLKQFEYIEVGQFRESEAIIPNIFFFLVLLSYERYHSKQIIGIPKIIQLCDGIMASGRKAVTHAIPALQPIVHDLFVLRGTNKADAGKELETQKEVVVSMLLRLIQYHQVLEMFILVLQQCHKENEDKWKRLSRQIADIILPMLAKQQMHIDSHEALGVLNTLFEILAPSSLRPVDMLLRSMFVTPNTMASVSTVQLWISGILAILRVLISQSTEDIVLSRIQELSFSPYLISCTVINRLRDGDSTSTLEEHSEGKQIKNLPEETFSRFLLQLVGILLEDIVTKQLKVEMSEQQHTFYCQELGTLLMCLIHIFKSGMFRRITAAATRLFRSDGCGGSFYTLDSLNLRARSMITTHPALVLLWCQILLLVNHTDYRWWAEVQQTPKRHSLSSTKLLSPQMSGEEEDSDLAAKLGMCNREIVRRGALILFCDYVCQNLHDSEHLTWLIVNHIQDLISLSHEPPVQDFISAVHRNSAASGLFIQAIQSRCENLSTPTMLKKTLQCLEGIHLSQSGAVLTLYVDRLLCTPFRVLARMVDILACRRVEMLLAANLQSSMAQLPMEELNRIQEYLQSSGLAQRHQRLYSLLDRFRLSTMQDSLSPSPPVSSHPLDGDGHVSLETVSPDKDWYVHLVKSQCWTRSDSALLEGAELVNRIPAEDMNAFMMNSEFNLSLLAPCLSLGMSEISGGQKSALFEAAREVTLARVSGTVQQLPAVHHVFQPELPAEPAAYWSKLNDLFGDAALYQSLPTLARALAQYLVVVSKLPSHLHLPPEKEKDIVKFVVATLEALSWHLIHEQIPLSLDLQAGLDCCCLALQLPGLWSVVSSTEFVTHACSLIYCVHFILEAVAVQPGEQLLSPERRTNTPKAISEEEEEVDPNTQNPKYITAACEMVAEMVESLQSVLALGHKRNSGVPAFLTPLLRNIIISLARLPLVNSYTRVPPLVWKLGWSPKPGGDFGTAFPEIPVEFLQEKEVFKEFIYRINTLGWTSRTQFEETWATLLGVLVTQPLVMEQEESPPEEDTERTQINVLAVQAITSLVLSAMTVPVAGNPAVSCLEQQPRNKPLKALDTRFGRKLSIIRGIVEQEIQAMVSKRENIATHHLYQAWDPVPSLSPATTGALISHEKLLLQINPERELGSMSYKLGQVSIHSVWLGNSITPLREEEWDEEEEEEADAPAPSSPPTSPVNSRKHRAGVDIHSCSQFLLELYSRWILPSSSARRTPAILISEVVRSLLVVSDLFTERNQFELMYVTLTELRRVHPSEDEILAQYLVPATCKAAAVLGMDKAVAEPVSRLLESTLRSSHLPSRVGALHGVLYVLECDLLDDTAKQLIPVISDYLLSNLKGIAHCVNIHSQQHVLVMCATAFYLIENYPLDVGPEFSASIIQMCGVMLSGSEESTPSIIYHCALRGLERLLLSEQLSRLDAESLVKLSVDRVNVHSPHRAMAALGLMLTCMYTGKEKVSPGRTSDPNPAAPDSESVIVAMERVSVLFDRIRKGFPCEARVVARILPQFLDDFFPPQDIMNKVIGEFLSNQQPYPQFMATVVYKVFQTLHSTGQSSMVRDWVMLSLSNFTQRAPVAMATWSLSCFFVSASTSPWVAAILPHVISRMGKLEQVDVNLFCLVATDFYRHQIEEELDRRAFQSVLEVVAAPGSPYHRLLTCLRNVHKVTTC
# Starred values were filed as active, the others as inactive; nt = not tested or not shown. In the library only some 3.5% were active in any assay of this set; here they are far more common. Cut-off read from the data, not from the text of the source: active = inhibition above about 50%; inactive = the rest.
SMILES,Pf apPOL inh,mHTT-CaM PPI inh
CC1C[N+](C)(CC(O)COc2ccc(C34CC5CC(CC(C5)C3)C4)cc2)CC(C)O1 (stereo unspecified),-2,51*
COc1cc(NC(=O)NCCNc2ccc(Nc3ccncc3)nn2)cc(OC)c1OC,2,2
CSc1cccc(NC(=O)CN(c2cccc(Cl)c2C)S(C)(=O)=O)c1,5,1
Cc1cccc(OCC(=O)Nc2cccc([N+](=O)[O-])c2)c1C,-5,1
N#Cc1c(SCC(=O)NC2CC2)sc2c(O)cc(=O)[nH]c12,nt,-4
COc1cccc(C=C2Oc3c(ccc4c3CN(Cc3ccccn3)CO4)C2=O)c1,-33,99*
CCC(=O)N1CCc2cc(Br)cc(S(=O)(=O)NCCCN(CC)CC)c21,-2,4
CN(C)C(=O)c1cc2c(s1)CCC(C(=O)Nc1cc(Cl)ccc1F)C2 (stereo unspecified),-4,3
CC(C)n1ccc(-c2nnc(NC(=O)CCSc3ccc(F)cc3)o2)n1,-3,2
O=C1NC(=O)C2(CCN(S(=O)(=O)c3ccccc3Cl)CC2)N1,-3,-12
Cn1nc(C(=O)NCc2ccccc2)c2c1CCN(C(=O)c1ccccc1F)C2,-5,53*
CCCC(=O)Nc1nnc(C2CC(=O)N(c3ccc(Cl)cc3)C2)o1 (stereo unspecified),-4,10
Cc1ccc(-c2nc(C)c(C(=O)N3CCC(CC(=O)N4CCCCC4)CC3)s2)cc1,-7,25
CC(C)(C)c1cc(C(c2ccccn2)N2CCCCC2)cc(C(C)(C)C)c1O (stereo unspecified),-5,77*
O=C1c2cccc(N3CCCC3)c2C(=O)c2cccc(Cl)c21,4,65*
CC1CCN(Cc2cc(Br)c(O)c3ncccc23)CC1,-7,100*
CN(C)C1=C(Nc2cccc(Cl)c2)C(=O)c2ccccc2C1=O,-4,57*
NS(=O)(=O)c1ccc2nc(NC(=O)c3ccccc3F)sc2c1,-1,-3
COc1cccc(CNC(=O)c2cn3cc(Cl)ccc3n2)c1,-3,1
CS(=O)(=O)N(CC(=O)Nc1ccccc1C(=O)N1CCCC1)c1ccccc1F,5,-5
CCc1ccc(S(=O)(=O)N=C2C=C(Nc3ccc(O)cc3)C(=O)c3ccccc32)cc1,-9,72*
COc1ccc(NC(=O)CN(c2ccc(C)cc2C)S(C)(=O)=O)cc1OC,-13,3
Cc1cc(C)nc(SCC(=O)c2ccc(C(C)C)cc2)n1,-2,-14
COc1ccc(-c2ccc(C)cc2)cc1[C@H]1[C@H]2C=CC[C@@H](C)[C@@H]2C(=O)N1Cc1ccccc1,-4,-2
Cc1nc(-c2ccncc2)nc2c1CCC(=O)N2CCC1=CCCCC1,6,13
SMILES,Pf apPOL inh,mHTT-CaM PPI inh
Cc1nc2nc(SCC(=O)N3CCC(C)CC3)nn2c(C)c1Cc1ccc(Cl)cc1,-4,52*
O=C(CC1CCS(=O)(=O)C1)Nc1ccc(Cl)cc1 (stereo unspecified),-1,-4
CCCC(=O)NC(c1cccs1)c1ccc2cccnc2c1O (stereo unspecified),-1,100*
COc1ccc(-c2cc3nc4c(c(=O)n3[nH]2)CN(C(=O)c2n[nH]c3ccccc23)CC4)cc1,17,28
OCCN1CCN(C2CCN(Cc3ccccc3Br)CC2)CC1,-10,3
COc1cccc(C(=O)N2CCC(c3noc(-c4cccc(C)c4)n3)CC2)c1OC,-2,21
O=C(NCc1cccc(Cl)c1)C1CCN(c2cncnc2N2CCCC2)CC1,0,52*
CCn1c(N2CCC(C(=O)Nc3ccc(OC)c(OC)c3)CC2)cc(=O)n(C)c1=O,-1,62*
O=C(Nc1ccccc1)c1cccc(I)c1,2,-10
NC(=O)c1cc2cc(Cl)cc(Cl)c2oc1=Nc1cccc(F)c1,1,-4
N#CCCc1cccc(NC(=O)c2cc3n(n2)C(C(F)(F)F)CC(c2ccc(Cl)cc2)N3)c1 (stereo unspecified),0,74*
CC1C(=O)N(Cc2cn(Cc3ccco3)nn2)CCS(=O)(=O)N1Cc1ccc(-c2ccccc2Cl)cc1 (stereo unspecified),-3,77*
CSc1nnc2c(n1)OC(c1ccc(Br)s1)Nc1ccccc1-2 (stereo unspecified),-3,57*
COc1ccc2[nH]cc(CCN3CC(C(=O)Nc4cc(F)cc(F)c4)CC3=O)c2c1 (stereo unspecified),-5,31
O=C(NCCCc1ccccc1)c1ccc2c(c1)NC(=O)C1CCCCN21 (stereo unspecified),-4,-2
Cc1ccc(NC2=C([N+](=O)[O-])CS(=O)(=O)C2)cc1,-5,-3
CC1CN(C(=O)c2cccc3c2-c2ccccc2C3=O)CC(C)O1 (stereo unspecified),1,1
O=c1cc2oc3cc(O)c(O)cc3c(-c3ccccc3)c-2cc1O,8,69*
CC1=NN(c2ccc(Cl)c(Cl)c2)C(=O)/C1=C/c1ccc(C)c([N+](=O)[O-])c1,0,12
O=C1CC(C(=O)NCCc2ccccc2)C2(CCCCC2)O1 (stereo unspecified),-13,-2
CCN1CCCC1CNc1nc(-c2cccc(C)c2)nnc1C (stereo unspecified),-5,15
O=c1c(-c2ccccc2)c(O)nc2ccccn12,-1,nt
CCN1C(=O)c2cccnc2Sc2cc(NC(=O)c3ccc(Cl)cc3)ccc21,5,3
NNc1nc(Nc2ccccc2)nc(N2CCCCC2)n1,-4,99*
N#C/C(=C\c1c(Cl)ccc(Cl)c1Cl)c1nc2ccccc2c(=O)[nH]1,1,-6
SMILES,Pf apPOL inh,mHTT-CaM PPI inh
COc1ccc(-c2ccccc2)cc1NCc1ccccn1,-12,72*
Cn1cc(S(=O)(=O)Nc2cccc(Cl)c2)c2cccnc21,10,-5
CC1=C(C(=O)NCCCN2CCN(c3cc(C)ccc3C)CC2)C2(CCCCC2)OC1=O,0,12
Cc1ccc(-c2cc(CN(C(=O)c3ccc(F)cc3)C3CC3)no2)cc1C,0,8
O=C1S/C(=C\c2ccc(F)cc2)C(=O)N1CNc1cccc(Cl)c1,-4,21
COc1ccccc1C=C1Oc2c(ccc3c2CN(Cc2ccccn2)CO3)C1=O,-35,-2
O=[N+]([O-])c1cccc(S(=O)(=O)N2CCCC2)c1,-10,-3
COc1ccc(CNC(=O)C2(C)CCCN(S(=O)(=O)c3ccc(C)c(C)c3)C2)cc1 (stereo unspecified),-2,36
C=CCNC(=O)c1cnn2c1NC(c1cccs1)CC2C(F)(F)F (stereo unspecified),0,3
Cc1ccc(C)c(N2CCN(C(=O)NC(C)(C)C)C(C)C2=O)c1 (stereo unspecified),-4,3
COc1ccccc1N1C(=N)S/C(=C\c2ccc(Br)c([N+](=O)[O-])c2)C1=O,-8,57*
CC(C)c1nnc(NC(=O)/C=C/c2ccc3c(c2)OCO3)s1,-12,2
COc1ccc(C=CC(=O)Oc2cc(C)[nH]c(=O)c2[N+](=O)[O-])cc1OC,6,91*
CCN1C(=O)c2cccnc2Sc2cc(NC(C)=O)ccc21,0,0
CC(=O)N1N=C(c2ccccc2)CC1c1ccc(N(C)C)cc1 (stereo unspecified),-7,19
COc1ccc(-c2nc3ccccn3c2NC(=O)C2CCCCC2)cc1OC,-5,59*
COc1ccc(CN([C@H](C)C=O)S(=O)(=O)N(Cc2ccccc2)[C@H](C=O)C(C)C)cc1,0,97*
